Most compounds without a hit are left out; they make up all but 7.9% or so of the library.
SW480 rereplic: inducers of DNA re-replication in SW480 colon cancer cells | hit rate 1.8% among 340,000 | SW480 DNA re-replication, Hoechst DNA content imaging, 48 h | AID 624297 | Potency, µM (doses to about 46.1 µM), for the others: at the highest dose re-replication activation, most hits filed as activators; further: % of control where 0% means no effect; nearly all actives have a fitted effect of over 55% in size
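Image-based DNA-content assay: after two days of treatment, nuclei were labelled with the DNA dye Hoechst and imaged, and hits were compounds raising the count of nuclei showing high fluorescence intensity.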
HT1080 IDH1KD tx: toxicity to HT-1080 IDH1 knockdown cells (counter line); AID 686971; Potency, µM (highest dose often 46.1 µM), for inactives: at the top dose activity, negative = toxicity, usual class: cytotoxic; HT-1080 IDH1 knockdown viability, ATP luminescence, 48 h; hit rate 2% among 360,000;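 further: 0% = DMSO wells and -100% = cell-free medium wells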
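% activity derives from luminescence (CellTiter-Glo), normalised to DMSO and no-cell wells. HT-1080-IDH1KD cells, 750/well, had 48 h compound exposure at 37 °C.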
KB-3-1 cytotox: KB-3-1 parental cell cytotoxicity; KB-3-1 viability, CellTiter-Glo ATP luminescence, 72 h; Potency, µM (doses to about 46.1 µM), actives largely listed as cytotoxic; hit rate 1.4% among 400,000; AID 1347075; further: on the % scale 0 is the no-effect control and ±100 the full control effect; nearly all actives have a fitted effect of over 60% in size
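Parental KB-3-1 adenocarcinoma cells in phenol-red-free DMEM with 10% FBS were pin-treated with compounds at several concentrations, incubated 72 h at 37 °C, and viability read by CellTiter-Glo luminescence; concentration-effect curves were fitted after normalization.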
HT1080-NT tox: kills 2HG-producing HT-1080-NT fibrosarcoma cells | Potency, µM (doses to about 46.1 µM), for inactives: top-dose activity, negative = less viability, actives largely listed as cytotoxic | HT-1080-NT fibrosarcoma viability, CellTiter-Glo ATP luminescence, 48 h | AID 686970 | hit rate 1.6% among 360,000;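 further: NT is the 2HG producing partner of a matched IDH1 knockdown line; 0% = DMSO-treated cells and -100% = media-only wells without cells; nearly all actives have a fitted effect of over 55% in size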
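750 cells/well, RPMI + 5% FBS; 2 h settle, compound pin-transfer, 48 h at 37 degrees C. CellTiter-Glo 10 min RT, luminescence. Normalized to DMSO and media-only wells.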
MCF10A rereplic: DNA re-replication induction in MCF 10a cells; AID 624296; hit rate 2.9% among 350,000; MCF 10A DNA re-replication, Hoechst nuclear intensity, 48 h; Potency, µM (series often up to 46.1 µM), inactives show top-dose activity, positive = re-replication, most hits filed as activators; further: % of control where 0% means no effect; nearly all actives have a fitted effect of over 50% in size
KB-V1 MDR tox: kills drug-selected multidrug resistant KB-V1 cells; KB-V1 MDR cells viability, CellTiter-Glo, 72 h; Potency, µM (titrated, usually from 46.1 µM), hits mostly cytotoxic; hit rate 3.4% among 400,000; AID 1347076; further: on the % scale 0 is the no-effect control and ±100 the full control effect; nearly all actives have a fitted effect of over 60% in size
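In this primary screen, KB-V1 cells overexpressing P-gp are incubated with library compounds (lowest to highest concentration) for 72 h at 37 degrees C before a luminescent ATP viability read.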
Numbers without * were called inactive; i = inactive; ? = inconclusive; nt = no result given. The call rests on the fitted dose curve; in most records, active means well fitted curve in the direction sought with a large enough effect; inconclusive means small, poorly fitted or top-dose-only effect, or another doubt; inactive means no such curve, though single readings can be large; an effect the other way counts as inactive or inconclusive. Potency means the concentration at half of the fitted maximal effect.

SMILES | SW480 rereplic | HT1080 IDH1KD tx | KB-3-1 cytotox | HT1080-NT tox | MCF10A rereplic | KB-V1 MDR tox
CC(C)(C)C1CCc2c(sc(NC(=O)C3CCCO3)c2C(N)=O)C1 (stereo not given) | ? | ? | i | ? | 18µM* | i
COc1ccc(Cc2c(-c3ccco3)nc3ccc(Br)cn23)c(C)c1 | nt | 21µM* | i | ? | nt | i
Nc1c(C(=O)NC2CC2)c2nc3ccccc3nc2n1-c1ccc2c(c1)OCO2 | ? | -3% | i | -2% | 2.9µM* | i
O=c1oc2ccccc2cc1-c1cn2cc(Cc3ccc(F)cc3)sc2n1 | nt | nt | 0.58µM* | nt | nt | i
Nc1nc(CSC(=S)N2CCCCC2)nc(Nc2ccccc2)n1 | -4% | -1% | i | -4% | -20% | ?
CN(C1CCCCC1)S(=O)(=O)c1ccc2c(c1)c(=O)c(C(=O)N1CCN(c3ccccc3F)CC1)cn2C | nt | nt | i | nt | nt | i
NNC(=O)Cn1c(-c2nonc2N)nc2ccccc21 | -1% | 3% | i | 1% | 2% | i
CCn1c2ccccc2c2cc(C3C(C#N)=C(N)Oc4n[nH]c(COC)c43)ccc21 (stereo not given) | 30% | 8.9µM* | i | 11µM* | ? | i
COc1cc(-c2cnc3c(NC=O)cc(-c4ccccc4Cl)cn23)cc(OC)c1OC | nt | ? | 1µM* | ? | nt | 3.3µM*
Cc1ccc(Cn2c(-c3nonc3N)nc3ccccc32)cc1 | 2% | -7% | i | -7% | 16% | i
O=C(NC(Cc1ccccc1)c1nc2ccccc2[nH]1)c1ccc(Cl)c([N+](=O)[O-])c1 (stereo not given) | ? | ? | i | 21µM* | ? | i
COc1ccc(CCNS(=O)(=O)c2ccc(N3CCCC3=O)cc2)cc1 | 0% | -6% | i | -8% | ? | i
CC(O)(c1cccc(F)c1)c1nc(-c2cccc3cccnc23)cs1 (stereo not given) | nt | ? | i | ? | nt | i
CCOC(=O)c1c(NC(=O)c2cc(-c3ccc(OC)c(OC)c3)on2)sc(C)c1C | nt | nt | i | nt | nt | i
CC(CN(C)C)CN1c2ccccc2Sc2ccccc21 (stereo not given) | -20% | ? | i | 16µM* | -9% | 18µM*
CC(C)c1ccc(C(=O)N2CCCCC2c2cc(C(=O)Nc3ccncc3)no2)cc1 (stereo not given) | nt | -26% | i | -9% | nt | i
Nc1nn(-c2ccccc2)nc1C(=O)OCc1c(F)cccc1Cl | nt | nt | i | nt | nt | i
CC1(C(=O)NC2CCCCC2)CCC(=O)N1Cc1ccc2c(c1)OCO2 (stereo not given) | -78% | 2% | i | 20% | 5% | i
COC(=O)c1c(NC(=O)c2cc(=O)c3ccc(C)c(C)c3o2)sc2c1CCCC2 | nt | nt | i | nt | nt | i
COc1cccc(-c2cc(C(=O)NCCc3ccc(C)cc3)[nH]n2)c1 | nt | nt | i | nt | nt | i
Cc1c(C(O)CN2CCN(Cc3ccc4c(c3)OCO4)CC2)c2ccccc2n1C (stereo not given) | ? | 11µM* | i | ? | 19% | i
CCOc1ccc(-c2nnn(CC#N)n2)cc1OC | ? | ? | ? | ? | 10µM* | i
OCCNc1nc(-c2ccccc2)c2ccccc2n1 | ? | 2% | i | -2% | ? | i
Cc1ccc(N2C(=O)NC(NS(=O)(=O)c3ccc(Cl)cc3)(C(F)(F)F)C2=O)cc1C (stereo not given) | nt | nt | i | nt | nt | i
CCCCCCSc1ccc(-c2nc3cc(C)ccn3c2NC2CCCCC2)cc1 | 10% | 0% | ? | 0% | 18µM* | ?
